# Test results: ChEMBL document CHEMBL4513216, “Probing the Open Global Health Chemical Diversity Library for Multistage-Active Starting Points for Next-Generation Antimalarials” (ACS Infect Dis, 2020)
# The whole screen tested about 65,000 compounds, of which about 2,100 (3.2%) showed an effect of 50% or more. The median lay at about -52%. The sample as a whole holds a higher share of strong results than the screen did.
# Tested on: Plasmodium falciparum
# Assay: Screen against P. falciparum Asexual Blood Stage (ABS), at 5uM
# Format: functional, Dd2
# Settings: tested at 5 uM
row,SMILES,INHIBITION [%]
1,O=S(=O)(NCCCn1cncn1)c1ccc2c(c1)CCCC2,-159
2,COc1ccccc1C1CNCCN1C(=O)c1ccc(F)cc1 (stereo not given),69.7
3,O=c1c(NCc2ccncc2)c(NCC(O)CN2CCOCC2)c1=O (stereo not given),-27
4,CC(C)(O)CSCCNCc1ccc(Cl)c2cccnc12,67.7
5,O=C(c1cscn1)N1CCc2c(COCC3CC3)cncc2C1,-54.8
6,Cn1ccc(C(=O)NC2CCC23CCN(Cc2nccs2)CC3)c1 (stereo not given),-44.3
7,CC(C)N1CCC(CNCc2c[nH]nc2C(C)(C)C)C1 (stereo not given),-90.2
8,Nc1ccc(-c2cc(O)cc(CCC3CCCCN3)c2)cn1 (stereo not given),-92.8
9,CC(=O)N1CCCC1c1cc(N2CCN(CC(C)(C)C)CC2)cc(C)n1 (stereo not given),-126
10,COC[C@H]1CCCN1c1nccc(-c2cnn(-c3ccccc3C)c2)n1,-32.9
11,CN1CCC2(Cc3ccccc3CN(C(=O)CCN)C2)C1 (stereo not given),-100
12,COc1cccc(-c2cccc(CN3C[C@H]4CC[C@@H](C3)N(C)C4=O)c2)c1,13.1
13,CCN(Cc1ccco1)C(=O)C1=NN(c2ccccc2)C(=O)CN1,60.6
14,CC1CCCCN1CCNC(=O)c1ccn(-c2ccccc2)n1 (stereo not given),22
15,Cn1c2ccccc2c2ncn(CCN3CCOCC3)c(=O)c21,-57.9
16,CC1(C)CC(N(Cc2ccccc2)Cc2c[nH]cn2)CC(C)(C)N1,20.7
17,CN1CCC2(COCCN(Cc3cccc(C#N)c3)C2)C1 (stereo not given),57
18,Cc1nc(COC[C@H]2CCC[C@]23CN(C2CCOC2)CCO3)cs1 (stereo not given in full),-51.5
19,CC(C)c1cc(C2CCN(C(=O)Cn3nc4ccccc4n3)CC2)[nH]n1,-107
20,O=C(NCCN1CCCCC1)c1ccn(-c2ccc(F)cc2)n1,46.1
21,CN1[C@H](CN2CCCC2)C[C@@H]2CN(Cc3ccoc3)CC[C@@H]21,58.5
22,Cc1c(C(C)NC(=O)N2CCN(C3CCCC3)CC2)cnn1C (stereo not given),-70.2

row,SMILES,INHIBITION [%]
1,CC(C)(O)CN1CCN(C(=O)c2cccc3cccnc23)CC1,24.5
2,Cc1nn(C)c2c(NCc3ccc(F)cc3)nc(C3CC3)nc12,40.3
3,O=C(NCc1ccnc(OCC(F)(F)F)c1)NCC1CCOC1 (stereo not given),-16
4,CCN(CC)C(=O)CCc1nc(-c2cnn3c(C)cc(C)nc23)no1,-59.8
5,Cc1cc(CNC(=O)NCC(O)c2cccc(C(F)(F)F)c2)no1 (stereo not given),-34.1
6,COCC1Cn2nnc(-c3cnn(C)c3)c2CN1Cc1cccs1 (stereo not given),59.2
7,CCOc1ccc(N2CCCN=C2NC(=O)c2cccc(C)c2)cc1,-77.5
8,CCOCCN1CCN(Cc2nc(CC(C)C)no2)CC1,18.6
9,NC(=O)CCC1CCCN(Cc2cnc(N3CCCCC3)nc2)C1 (stereo not given),-84.4
10,O=C(NCCCn1ccnc1)N1CCCC1c1ccncc1 (stereo not given),-65.7
11,CC1CN(Cc2nc(Cc3ccccc3F)no2)CCN1C (stereo not given),-114
12,CCN(Cc1cc(Cl)ccc1OC)Cc1ncnn1CC,-33.4
13,O=C1CC[C@H]2[C@H](CCN2c2ncccn2)N1c1ccccc1,-72.8
14,COCCNC(=O)c1nnc2ccc(N3CCOCC3)cc2n1,-19.6
15,Cc1noc(C)c1C(=O)N1CCCC(c2c(C)c(=O)nc3n2CCC3)C1 (stereo not given),-105
16,CC(C)c1nc(C2CCCN2CCS(=O)(=O)c2ccccc2)no1 (stereo not given),-158
17,Cc1nc(C2CCCN2CCCn2c(=O)oc3ccccc32)no1 (stereo not given),-44.1
18,CCC1(CO)CCN(C(=O)c2cc(COc3ccccc3F)[nH]n2)CC1,-66.6
19,Cc1cnn(C2CN(CC(O)c3ccc(F)cc3)C2)c1 (stereo not given),57.4
20,CCCn1nc2c(cc1=O)CN(c1ncnc3sccc13)CC2,-82.2
21,O=C(C1CCOCC1)N1C[C@H]2CCC[C@@]2(COCc2ccccn2)C1,-15.1
22,CCN1CCN(S(=O)(=O)c2cc(C)c(Cl)cc2C)CC1,19.7

row,SMILES,INHIBITION [%]
1,O=C(c1c[nH]cn1)N1CCC(F)(F)C2(CCN(c3cnccn3)C2)C1 (stereo not given),-94.9
2,O=S(=O)(C1CC1)N1CCn2cc(CNc3ccccn3)nc2C1,-76
3,CNC(=O)C1Cn2ccnc2C2(CCN(Cc3nccs3)CC2)O1 (stereo not given),-118
4,CSC1=Nc2c(cnn2-c2ccccc2)C2=NCCCN12,9.95
5,CN1C(=O)CC(c2ccccc2)C12CCN(CC1CC1)CC2 (stereo not given),16.7
6,c1cnc(Nc2cc(CCC3CCNCC3)ccn2)cn1,-32
7,O=C(c1ccncc1)N1CCOC2(CCCN(c3nncs3)C2)C1 (stereo not given),-74.2
8,CCc1nc(C)c(C(=O)NCCNC(=O)c2cccs2)s1,-96.9
9,COc1cc(NC(=O)N2CCCC2c2nncn2C)ccc1Br (stereo not given),-53.7
10,CN1Cc2nc[nH]c2C[C@H]1C(=O)NC1CCCCC1,53
11,O=c1oc2ccccc2n1CCCN1CCCC1c1ccc(O)cc1 (stereo not given),54.1
12,Cc1cc(C)n(CCCNc2ncnc3c2NC(=O)CN3)n1,-40.1
13,CCN1CCOC(CNCc2ccccc2OCc2cccnc2)C1 (stereo not given),28.1
14,CCN1CCC2(C=C(C(=O)N(C)C)c3ccccc32)CC1,-0.272
15,c1cnc(N2CCCC3(CCN(CC4CCOC4)CC3)C2)nc1 (stereo not given),56.4
16,FC(F)c1nnc2ccc(N3CCC4(CCCCC4)C3)nn12,61.4
17,O=S(=O)(Cc1c(F)cccc1Cl)NCCCN1CCCCCC1,50.1
18,Cc1nn(CCO)c(C)c1CNC1CCC(C)(C)c2ccccc21 (stereo not given),69.2
19,O=C(C1CCCC1)N1CCC(C2CCN(Cc3ccc(Cl)cc3)C2)CC1 (stereo not given),64.3
20,Cc1nccc(-c2cccc(-c3ccn(CC4CCNC4)n3)c2)n1 (stereo not given),-137
21,O=C(NCC(F)F)c1cnc(C2CCCN2)cn1 (stereo not given),-41.5
